# Results taken from PubChem BioAssay AID651812 (National Center for Advancing Translational Sciences (NCATS), 2012).
# The campaign covered roughly 2,100 compounds. About 650 (31%) were called active. Another 16% or so got no clear call; they are omitted. This is one part of the list. Values without a mark were called inactive. The call rests on the fitted dose curve; in most records, active means well fitted inhibition curve with a large enough effect; inconclusive means small, poorly fitted or top-dose-only effect; inactive means flat fitted curve, though single readings scatter.
# Experiment: qHTS for inhibitors of Vif-A3G interactions: Cherry picks; further: nearly all actives have a fitted effect of over 80% in size; on activity, negative = fluorescence increase: % of control where 0% means no effect
# Settings: HeLa A3G-eYFP + Vif (tagged APOBEC3G with the HIV-1 protein that degrades it), 24 h; Potency: eYFP fluorescence increase; series mostly up to 36.9 µM; activity, negative = fluorescence increase: at the top concentration
# Method in brief: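 HeLa cells stably expressing A3G-eYFP and Vif, cultured overnight then exposed to compounds at several concentrations for 24 hours at 37 C, 5% CO2; cellular yellow fluorescence (488 nm ex, 500-530 nm em) imaged on Acumen, MG132 positive control.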
# Potency means the concentration at half of the fitted maximal effect.
SMILES,"activity, negative = fluorescence increase",Potency
Cc1ccc(O)c(Nc2c3ccccc3nc3ccccc23)c1,-3.08% [at 46.1 µM],–
CCCN1CCc2c(sc(NC(=O)c3ccc(S(=O)(=O)N(C)c4ccccc4)cc3)c2C(=O)NC)C1,–,18.4 µM (active)
Cc1c(Cl)cccc1-c1ccc(/C=C(\C#N)c2nc3ccccc3[nH]2)o1,–,16.4 µM (active)
O=C(NC1CC1)c1cccc2c1C(=O)c1ccc(N3CCC(Cc4ccccc4)CC3)cc1S2(=O)=O,–,23.1 µM (active)
COC(=O)c1sc(-c2cccs2)cc1NC(=O)/C=C/C(=O)O,4.29%,–
C=CCN1C(=O)/C(=C\C=C2\N(C)c3ccccc3C2(C)C)SC1=S,–,0.651 µM (active)
CC(C)(C)NC(=S)N/N=C\c1ccc(-c2ccc([N+](=O)[O-])cc2)o1,–,20.6 µM (active)
O=C(Nc1ccccc1-c1nc2ccccc2[nH]1)c1ccc(N2C(=O)CCC2=O)cc1,–,23.1 µM (active)
O=S(=O)(Nc1nc2ccccc2nc1N1CCN(c2ccccn2)CC1)c1ccc(Cl)cc1,–,23.1 µM (active)
C/C(=N\Nc1nccnc1Cl)c1ccc(Cl)c(Cl)c1,-2.4% [at 46.1 µM],–
CC(=O)Nc1cccc(-c2ccnc3c2CC(C(=O)NCc2cccs2)O3)c1 (stereo not drawn),-2.02%,–
Cc1ccc2[nH]c(C)c(/C=C/c3cc[n+](C)cc3)c2c1,–,1.77 µM (active)
COc1ccccc1-c1cc(NC=O)c2ncc(-c3ccc(S(C)(=O)=O)cc3)n2c1,-10%,–
COc1cccc(NC(=O)c2oc3ccc(S(=O)(=O)N4CCC5(CC4)OCCO5)cc3c2C)c1,-5.82% [at 46.1 µM],–
C=C(/C=C/c1ccc(N(C)C)cc1)c1nc2ccccc2s1,–,18.4 µM (active)
Cc1nc(NC(=O)/C=C/c2ccco2)sc1C,-4.83%,–
O=C(/C=C/c1ccc(Cl)cc1)c1ccc([N+](=O)[O-])o1,-0.183%,–
N#CCc1ccc(NC(=O)/C=C/c2ccc([N+](=O)[O-])o2)cc1,–,8.2 µM (active)
CN(C)c1ccc(/C=C/c2ccncc2)cc1,–,20.6 µM (active)
COc1cc(/C=C/C(=O)c2ccc(O)cc2)ccc1OCC#N,-12.2%,–
C/C(CC(=O)NCc1ccc(Cl)cc1)=N\NC(=O)COc1ccc(C)cc1Br,-1.44%,–
CC(=O)c1c(C)oc2c1cc(NS(=O)(=O)c1ccc(Br)cc1)c1ccccc12,-5.41% [at 46.1 µM],–
ClCC1NCC(c2ccccc2Cl)c2c1[nH]c1ccccc21 (stereo not drawn),-1.72% [at 46.1 µM],–
CCN(CC)c1ccc2c(c1)oc(=O)c1c(Cl)cc(=O)oc12,–,23.1 µM (active)

SMILES,"activity, negative = fluorescence increase",Potency
O=C(COc1ccc(C(=O)c2ccccc2)cc1)NCc1ccc(F)cc1,-5.5%,–
CN(C)c1ccc(/C=C/c2ccnc3ccccc23)cc1N,-16% [at 46.1 µM],–
C=CCOC(=O)C1=C(C)Nc2nnnn2C1c1cccs1 (stereo not drawn),-3.28%,–
S=C(NN=Cc1ccccn1)Nc1ccccn1,-1.96% [at 46.1 µM],–
Cc1cccc(C)c1OCCNC(=O)C(=O)NCc1ccco1,2.6%,–
Cc1cc(C)c(S(=O)(=O)Oc2ccccc2[N+](=O)[O-])c(C)c1,-2.52%,–
O=S(=O)(Nc1ccc(C(O)(C(F)(F)F)C(F)(F)F)cc1)c1ccc(Cl)c2nonc12,-7.19%,–
CCOC(=O)C1=C(Cc2ccc(F)cc2)C(=O)c2ccccc2C1=O,–,20.6 µM (active)
COCCCNc1nc2ccccc2nc1NS(=O)(=O)c1ccccc1,10.7% [at 46.1 µM],–
Cc1ccc2c(c1C)NC(=O)CC(c1ccccc1O)=N2,3.28% [at 46.1 µM],–
COc1cc(/C=N/NC(=O)c2cc(-c3c(C)nn(-c4ccccc4)c3C)n[nH]2)ccc1O,-8.18%,–
COc1cc(-c2nc3ccc(C)cn3c2NCc2ccccc2)ccc1SC1CCCCC1,4.07%,–
COc1ccc(OC)c(NCc2cccn2-c2nnc(N3CCC(C)CC3)s2)c1,-2.15% [at 46.1 µM],–
CCOc1ccc(C(C)=O)cc1COc1cccnc1[N+](=O)[O-],-3.29%,–
O=c1[nH]c2ccccc2n2c(=S)[nH]nc12,-16.4% [at 46.1 µM],–
O=C(C[n+]1cccc2cc(Cl)ccc21)c1ccc2ccccc2c1,–,23.1 µM (active)
Cc1cccc(N2CCN(C(=O)c3cccc(N4CCCC4=O)c3)C(C)C2)c1 (stereo not drawn),-3.43%,–
C=C1C(=O)O[C@@H]2[C@H]1[C@@H](OC(=O)/C(C)=C/C)C/C(C)=C\C(=O)/C=C(\C)[C@@H]2O,-0.207%,–
COc1ccc2c(c1)c(/C=C/c1cc[n+](C)cc1)cn2C,–,1.98 µM (active)
COC(=O)C1=C(C)N(Cc2ccco2)C(=O)/C1=C\c1ccc([N+](=O)[O-])cc1,-5.03% [at 46.1 µM],–
COc1ccc(-c2ccnc(-c3ccc(O)cc3)n2)cc1,-14.4%,–
Cc1c(C(=O)Nc2ccc(C(C)C)cc2)sc2nc3n(c(=O)c12)CCC3,-1.38% [at 46.1 µM],–
Nc1nn(-c2ccccc2)c(N)c1N=Nc1ccccc1,-22.3%,–
CCOC(=O)c1cc2n(c1/N=C/N(C)C)-c1ccccc1C2=O,–,20.6 µM (active)
